Reference: the supplement of paper PMC3334620
Over roughly 33,000 sequences, “E-score (-0.5 to 0.5)” has its median near -0.01; the highest 2% begin near 0.26. The sample as a whole holds a higher share of the highest values than the screen did.

biological target: Ste12 (UniProt P13574); assay: PBM E-score (8-mer binding enrichment) (E-score (-0.5 to 0.5)); higher = stronger / more preferred TF binding; settings: protein concentration: 200 nM; construct: GST-DNA-binding domain
In short: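 E-scores (a modified Wilcoxon-Mann-Whitney statistic) were assigned by the Universal PBM Analysis Suite to every ungapped eight-base word pooled with its reverse complement. The input came from universal all-10-mer Agilent arrays made double-stranded by primer extension and probed with GST-tagged yeast transcription factors at about 100-200 nM. Fluorescent anti-GST detected bound protein, and masliner normalised the scans.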

Chain of UniProt P13574 (P13574 whole entry, the tested form may be a part): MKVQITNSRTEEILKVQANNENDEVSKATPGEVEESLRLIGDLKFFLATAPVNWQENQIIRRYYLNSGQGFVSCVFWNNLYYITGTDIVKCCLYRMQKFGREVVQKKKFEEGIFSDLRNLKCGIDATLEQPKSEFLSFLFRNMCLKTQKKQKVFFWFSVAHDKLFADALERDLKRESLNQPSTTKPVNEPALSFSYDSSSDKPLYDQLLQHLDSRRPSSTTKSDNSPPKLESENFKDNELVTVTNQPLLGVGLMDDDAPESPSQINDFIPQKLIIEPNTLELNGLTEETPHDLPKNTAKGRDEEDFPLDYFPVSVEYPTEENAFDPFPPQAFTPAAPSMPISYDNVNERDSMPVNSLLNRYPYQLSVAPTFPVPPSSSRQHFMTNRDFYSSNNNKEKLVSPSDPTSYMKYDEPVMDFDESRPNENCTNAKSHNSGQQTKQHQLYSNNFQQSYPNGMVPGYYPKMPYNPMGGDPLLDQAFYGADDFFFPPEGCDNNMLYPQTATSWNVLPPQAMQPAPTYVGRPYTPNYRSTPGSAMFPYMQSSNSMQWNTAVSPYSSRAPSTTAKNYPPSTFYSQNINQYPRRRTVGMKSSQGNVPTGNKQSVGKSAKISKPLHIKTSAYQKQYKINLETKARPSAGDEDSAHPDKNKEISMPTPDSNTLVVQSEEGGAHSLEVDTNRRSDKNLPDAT

Sequence | PBM E-score
CTTGAGTC | -0.136
CAGCAGCC | -0.0193
GAGATGGA | -0.167
CACCTTCC | 0.0254
ACATTAAA | 0.196
GGGTAAAC | 0.119
CTATTAAC | -0.0267
CCAATATA | -0.103
CGGCTGAA | -0.0336
ATACCTCA | 0.0605
AAACGATT | 0.165
AATAGTTG | 0.255
GCACCAGC | -0.101
ACTATGCG | 0.0582
GATATAAA | 0.0834
CTGTCAGA | 0.0092
GGACTAGA | -0.124
CCGTTTCG | 0.164
CTTTTACC | 0.0888
AACGTTTA | 0.00807
CTGGCATC | -0.283
AATATCAA | 0.283

Sequence | PBM E-score
GGTCCAGA | -0.0878
AGTCCACA | -0.173
ATTTATAA | 0.267
ACGCCCCA | 0.239
AAACCGTT | 0.00687
GTCTTATA | 0.0618
GACCAGGA | -0.183
ATCGCGCG | 0.0537
CATTTCAG | 0.0948
GAAGGTTA | -0.115
CGCCTACA | 0.0882
AAAATTTA | 0.085
GAACACTA | -0.13
AATAAACC | 0.269
TCGGAAAA | 0.275
AACTGAAC | 0.0813
ATTTGAAA | 0.366
CGAGCCGA | -0.0584
GCCGCCCA | 0.0226
CAGGGTAG | -0.114
GGGAAAAC | 0.116
AACAAAAG | 0.119

Sequence | PBM E-score
GTTTGAAA | 0.409
TAATGAGA | 0.168
ACAAACAC | 0.266
GGGGGGGA | -0.298
GGAAAAAC | 0.322
GTTTTTCA | 0.217
AAAAATTA | 0.326
GTGTGTCA | 0.321
AATTAGTA | 0.263
CTTTCAAA | 0.246
GCTTAAAC | -0.0138
TGTTACAA | 0.387
AAAGCGCC | -0.0182
CTGTTTCC | 0.0865
TGTAACAA | 0.333
ACTGCAAT | 0.109
GGTTCTCA | 0.0128
AACATTTC | 0.0303
CATAATAA | 0.136
AACTTTCT | 0.128
GATAAAAC | 0.327
ACTTTAAC | 0.162

Sequence | PBM E-score
ATTTCAAG | 0.0717
CGAAAAAA | 0.308
CTGTTTTC | 0.0946
GCCCCACC | 0.266
GCAAAGCC | -0.185
CCTTTTAA | 0.0649
ATAATATA | 0.301
GGATTGCA | 0.117
TATTTAAA | 0.379
ATAAACCC | 0.211
CGTTTGAG | 0.111
AAAATGGA | 0.237
ACCTTTGA | 0.0506
ATCCCCTC | 0.303
AGACTGCT | 0.0365
AAACAAAA | 0.225
TCTTTCAA | 0.0772
AAGTAAAC | 0.0949
AAATAAAT | 0.169
ATTGGGCG | -0.00653
